Data published in PubChem BioAssay AID1845227 (National Center for Advancing Translational Sciences (NCATS), 2023).
Inconclusive results are not listed. The source made the active and inactive calls. The call rests on the fitted dose curve; in most records, active means well fitted inhibition curve with a large enough effect; inconclusive means small, poorly fitted or top-dose-only effect; inactive means no such curve, though single readings can be large or run the other way.

The molecules below were run against Luciferin 4-monooxygenase (Photinus pyralis) (UniProt P08659) (assay: Confirmatory firefly luciferase (FLuc) qHTS assay for identification of artifact compounds). Conditions: purified FLuc enzyme, luminescence, 5 min; series mostly up to 38.9 µM; activity change, negative = inhibition: at the top concentration.
Source text: PI: Alexander Tropsha Ph.D. UNC Eshelman School of Pharmacy University of North Carolina, Chapel Hill, North Carolina Hits from high-throughput screening (HTS) of chemical libraries are often false positives due to their interference with the assay detection technology. In response to this problem, we generated the largest publicly available library of chemical liabilities and developed a free webtool to predict HTS artifacts, both of which are described herein. More specifically, we generated, curated, and integrated HTS datasets for thiol reactivity, redox activity, and luciferase (firefly and nano) activity. Using these curated datasets, we developed and validated several Quantitative Structure-Interference Relationship (QSIR) models to predict nuisance behavior. […] These models were employed for virtual profiling of the National Center for Advancing Translational Science's (NCATS) in-house library, and 256 compounds for each assay were selected for the experimental validation of nuisance behavior. The BA for these external predictions ranged from 58 to 78% for compounds within the applicability domains of the models. […] The models developed in this study, along with aggregation models previously developed by our group (SCAM Detective) were implemented in "Liability Predictor," an online tool which may be used as part of chemical library design or for triaging HTS hits. Both the models and the curated datasets are publicly available at https://liability.mml.unc.edu/.
PROTOCOL TABLE SEQUENCE No. (e.g., 1, 2, 3, etc.); […] (e.g., Cells, Incubation, Reagent, etc.); VALUE; DESCRIPTION. 1; Reagent; 3 uL; Luciferase substrate mixture. 2; Compounds and control; 16 nL; Kalypsis pin tool (Wako USA) equipped with a 1536-well pin head. 3; Incubation; 15 min. 4; Reagent; 1 uL; Luciferase enzyme. 5; Incubation; 5 min. 6; Detection; Luminescence, ViewLux microplate reader. NOTES (numbers refer to Sequence numbers above) 1. 3 uL of luciferase substrate mixture containing D-luciferin and ATP (final concentrations of 10 uM and 10 uM, respectively) in assay buffer (10 mM Mg-acetate, 0.01% Tween-20, 0.05% bovine serum albumin, 50 mM Tris acetate, pH 7.6) was dispensed into all wells of a 1536-well assay plate (solid-bottom white plate; Greiner Bio One, Monroe, NC). 2. A Wako Pin-tool (Wako Automation, Richmond, VA) was used to transfer 16 nL of compounds (consisting of 7-plates in qHTS format, final concentration range 18.3 nM to 114 uM) or control PTC124 (final concentration range 1.22 nM to 40 uM). 3. 15 min. incubation at room temperature protected from light. 4. 1 uL of luciferase enzyme (final concentration 10 nM, Photinus pyralis luciferase) or buffer was dispensed for a final assay volume of 4 uL. 5. Plates were centrifuged (121xg, 15 seconds) and incubated for 5 minutes. 6. Samples were read for luminescence on a ViewLux CCD imager (PerkinElmer). Data were normalized to no-enzyme (0% activity) and no-inhibitor (DMSO; 100%) controls and the resulting percent inhibition data were fitted to a 4-parameter Hill equation using NCATS in-house software.
Potency means the concentration at half of the fitted maximal effect.

Row | SMILES | activity change, negative = inhibition | Potency
1 | COC(=O)c1scc(-c2ccc(C)cc2)c1S(=O)(=O)Nc1ccc(NC(C)=O)cc1 | 1.57% (inactive) | –
2 | COc1ccc(C2C(C(=O)Nc3ccccc3)=C(C)Nc3c(C(=O)Nc4ccccc4)cnn32)cc1 (stereo not given) | -1.87% (inactive) | –
3 | [O][C@H]1[C@@H](O)[C@@H](CO)O[C@@H](O[C@@H]2[C@@H]3OC[C@H]2O[C@H](O[C@@H]2[C@@H](O)[C@H](C[C@@H]4[C@@H]5OC[C@H]4O[CH][C@@H]5O)O[C@H](CO)[C@@H]2OS(=O)(=O)O)[C@@H]3OS(=O)(=O)O)[C@@H]1O | -2.24% (inactive) | –
4 | COc1ccc(NC(=O)Cn2c(=O)n(CCc3ccccc3)c(=O)c3c4c(sc32)CCCC4)cc1 | 2.55% (inactive) | –
5 | CC1=C(C(=O)Nc2ccc(Cl)cc2)C(c2ccccc2C)n2ncc(C(=O)Nc3ccc(C)cc3)c2N1 (stereo not given) | 1.58% (inactive) | –
6 | COc1ccccc1CNc1ccc(-c2nc(-c3cccnc3)no2)cc1[N+](=O)[O-] | -4.58% (inactive) | –
7 | COc1ccc(OC)c(NC(=O)CC(=O)Nc2ccc3nc4n(c(=O)c3c2)CCCCC4)c1 | 20.1% (inactive) | –
8 | CCN(C(=O)Cn1nc(Cc2cccnc2)c2ccccc2c1=O)c1cc(C)ccc1C | 3.67% (inactive) | –
9 | CCOc1ccccc1NC(=O)CSc1nc2c(oc3ccccc32)c(=O)n1-c1ccc(F)cc1 | -1.76% (inactive) | –
10 | O=C(/C=C/c1ccc(O)c(O)c1)c1ccc(O[C@@H]2O[C@H](CO)[C@@H](O)[C@H](O)[C@H]2O)c(O)c1O | -6.71% (inactive) | –
11 | CCC(=O)N1CCCc2cc(S(=O)(=O)N3CCC(C(=O)Nc4ccccc4CC)CC3)ccc21 | 3.23% (inactive) | –
12 | Cc1ccccc1NS(=O)(=O)c1ccc2[nH]c3c(c2c1)CCCCC3 | 2.48% (inactive) | –
13 | COC(=O)c1scc(-c2ccc(C)cc2)c1S(=O)(=O)N1CCN(c2ccc(C(C)=O)cc2)CC1 | 14.9% (inactive) | –
14 | CCCCCCCCCCCCCCCC(=O)N[C@@H](COP(=O)(O)O)C(=O)O | 3.09% (inactive) | –
15 | COc1cc(Br)c(/C=C(\C#N)c2nc3ccccc3[nH]2)cc1OC | 24.2% (inactive) | –
16 | COc1ccccc1NC(=O)CSC1=Nc2ccccc2C2=NC(CC(=O)NCc3ccccc3)C(=O)N12 (stereo not given) | 4.1% (inactive) | –
17 | CC(C)CN(CCNC(=O)c1cn(C)c2ccc(S(=O)(=O)N3CCOCC3)cc2c1=O)CC(C)C | 10.8% (inactive) | –
18 | O=C1C(c2ccc(F)cc2)N(CCc2ccc(Cl)cc2)C(=O)CN1C1CCCCC1 (stereo not given) | 1.88% (inactive) | –
19 | CC1(C)OC2CC(=O)OCC23C1CC(=O)C1(C)C3CC[C@@]2(C)[C@H](c3ccoc3)OC(=O)C3OC312 (stereo not given in full) | 3.02% (inactive) | –
20 | COc1ccc(CCNC(=O)c2c(C)oc3ncn(C)c(=O)c23)c(OC)c1 | 6.96% (inactive) | –

Row | SMILES | activity change, negative = inhibition | Potency
21 | CC1CCCCN1S(=O)(=O)c1cc2c3c(c1)CC(=O)N3CCC2 (stereo not given) | 2.48% (inactive) | –
22 | O=C(COc1ccccc1C(=O)Nc1ccccc1)Nc1cccc([N+](=O)[O-])c1 | 4.06% (inactive) | –
23 | Ic1ccc(Nc2nc(NCCN3CCOCC3)nc(N3CCOCC3)n2)cc1 | 1.03% (inactive) | –
24 | CN(C)[C@@H]1C(=O)C(C(=O)NCN2CCCC2)C(=O)[C@@]2(O)C(=O)C3C(=O)c4c(O)cccc4[C@@](C)(O)[C@H]3C[C@@H]12 (stereo not given in full) | -3.07% (inactive) | –
25 | CCOc1ccccc1NC(=O)N(Cc1ccc(C)o1)C1CCN(C(C)=O)CC1 | 8.24% (inactive) | –
26 | Cc1cn(C)c(CC(=O)N2CCN(c3ccccc3F)CC2)c1C(=O)O | 3.91% (inactive) | –
27 | Cc1ccc2oc(C(=O)Nc3ccc(S(=O)(=O)N(C)c4ccccc4)cc3)cc(=O)c2c1 | 1.46% (inactive) | –
28 | CNCc1nc(-c2ccc[nH]2)c2cc(Cl)ccc2n1 | -3.62% (inactive) | –
29 | Cc1ccc(NC(=O)CSc2ccc(-c3cccs3)nn2)cc1Cl | 6.83% (inactive) | –
30 | COc1ccc(-c2noc(N3CCC(C(=O)N4CCN(c5cccc(C)c5C)CC4)CC3)n2)cc1 | 60.8% (inactive) | –
31 | Cc1nnc(NC(=O)c2nc(S(=O)(=O)Cc3ccccc3)ncc2Cl)s1 | 2.84% (inactive) | –
32 | C[C@@H]1CC2(OC3C[C@@]4(C)C5=CC[C@H]6C(C)(C)C(O[C@@H]7OC[C@@H](O)[C@H](O)[C@H]7O)CC[C@@]67C[C@@]57CC[C@]4(C)C31)OC(O)C1(C)OC21 (stereo not given in full) | -1.61% (inactive) | –
33 | Cc1c(CCNC(=O)Cc2ccc(F)cc2)sc2nc(-c3ccc(F)cc3)nn12 | -5.72% (inactive) | –
34 | Cc1nc(CC(=O)Nc2ccc(C)c(C)c2)cs1 | -0.339% (inactive) | –
35 | Cn1c(=O)[nH]c2cc(-c3noc(-c4cccc(Cl)c4)n3)ccc21 | 53% (inactive) | –
36 | CCN(Cc1cccc(S(=O)(=O)O)c1)c1ccc(C(=C2C=CC(=[N+](CC)Cc3cccc(S(=O)(=O)O)c3)C=C2)c2ccccc2S(=O)(=O)[O-])cc1 | – | 12.2 µM (active)
37 | O=C(Nc1nnc(-c2ccccc2)s1)c1ccc(S(=O)(=O)N2CCCC2)cc1 | -2.64% (inactive) | –
38 | Cc1nc(-c2ccc(Cl)cc2)sc1CCNC(=O)c1ccco1 | -17.5% (inactive) | –
39 | CCCOC(=O)c1ccc(NC(=O)C2CC(=O)N(c3ccc(C)cc3)C2)cc1 (stereo not given) | -1.06% (inactive) | –
40 | O=C(Nc1ccc(Br)cc1)c1cc(-c2cccs2)nc2ccccc12 | -3.02% (inactive) | –
